# Values joined by “and” are separate entries in the source; they are usually repeats but may differ in a detail not shown here. Equal entries are not always repeated. Records with an inconclusive call do not appear. Some compounds were tested as several samples or in several runs, with calls that do not always agree. Active and inactive are the calls of the source. The calls were made as follows: active = hit-call score of the fitted dose curve at least 0.9, where 1 is the maximum; inconclusive = response in the unintended direction; inactive = score below 0.9.
# Tested on: turtle Estrogen Receptor (ERa), gene 101933533
# Assay: ATG_trERa_XSP2: Attagene TRANS-FACTORIAL Multi-Species (XSP2) HepG2 Assay for turtle Estrogen Receptor (ERa) (AID 2283812);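 also: actives raise reporter signal above DMSO so AC50 reflects agonist activity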
# Protocol: ATG_XSP2_multi-species_TRANS is a cell-based, multiplexed assay created by modifying the existing Attagene TRANS-FACTORIAL system to include a panel of nuclear receptors from some or all the following species: human (Homo sapiens), mouse (Mus musculus), frog (Xenopus laevis), zebrafish (Danio rerio), chicken (Gallus gallus), and turtle (Chrysemys picta). The ECOTOX-FACTORIAL format uses HepG2, a human liver cell line, with measurements taken at 24 hours after chemical dosing in a 24-well plate. Xsp2 included 3 nM 6-alpha-fluorotestosterone and 1.5 nM norgestrel to stimulate the androgen receptor.ATG_trERa_XSP2 is one of 29 assay components measured or calculated from the ATG_XSP2_multi-species_TRANS assay. It is designed to make measurements of mRNA induction, a form of inducible reporter, as detected with fluorescence intensity signals by Reverse transcription polymerase chain reaction (RT-PCR) and Capillary electrophoresis technology.The assay endpoint ATG_trERa_XSP2 was analyzed in the positive analysis fitting direction relative to DMSO as the negative control and baseline of activity. Using a type of inducible reporter, measures of mRNA for gain-of-signal activity can be used to understand the reporter gene at the transcription factor-level as they relate to the gene ER. Furthermore, this assay endpoint can be referred to as a primary readout, because this assay has produced multiple assay endpoints where this one serves a reporter gene function. To generalize the intended target to other relatable targets, this assay endpoint is annotated to the nuclear receptor intended target family, where the subfamily is steroidal.
# Human liver HepG2 cells are transiently transfected with multiple reporter transcription units (MRTUs) in 6-well plates using FuGene 6 reagent (Roche; 3 ml FuGene/1 mg DNA). The MRTU constructs are regulated by a cis-regulating element (promoter). […] A major difference between the CIS and TRANS system is that in CIS activities of endogenous TFs are measured, whereas the TRANS assay evaluates changes in activities of exogenous, chimeric NR-Gal4 proteins. […] At the end of 24 hour incubation, total RNA was isolated using TriZol reagent (Invitrogen). The isolated RNA is then reverse-transcribed using oligo(dT) primer and Mo-MLV reverse transcriptase (Invitrogen) with DNAse I (Ambion) treatment for 30 min. The one-tenth of the produced cDNA was amplified by PCR using Taq DNA polymerase (Invitrogen) and two reporter sequence-specific primers. The PCR products were fluorescently labeled by primer extension with 6-arboxyfluorescein (6-FAM) 5'-labeled reporter sequence-specific primer (2 min at 95 C, 20 s at 68 C and 10 min at 72 C) and these products were digested with 5U of HpaI (New England Biolabs) for 2h at 37 C. The fragments were purified using Qiaquick PCR columns (Qiagen), analyzed on an ABI 3130xL genetic analyzer (Applied Biosystems) with peak positions identified by using a set of X-rhodamine (ROX)-labeled MapMarker1000 molecular weight standards (BioVentures). The raw capillary electrophoresis data was processed using Attagraph software (Attagene).
SMILES,AC50,outcome
O=S(=O)(c1ccc(Cl)cc1)c1ccc(Cl)cc1,14.4 µM (active) and 15.9 µM (active),–
CC12CC1(C)C(=O)N(c1cc(Cl)cc(Cl)c1)C2=O (stereo unspecified),100 µM (active),inactive
O=C1C2(Cl)C3(Cl)C4(Cl)C(Cl)(Cl)C5(Cl)C3(Cl)C1(Cl)C5(Cl)C24Cl (stereo unspecified),0.514 µM (active),–
C[C@H]1CCCC(=O)CCC/C=C/c2cc(O)cc(O)c2C(=O)O1,7 nM (active) and 1.7 nM (active),–
Oc1ccc(-c2ccccc2)cc1,1.44 µM (active) and 925 nM (active),–
C[C@]12CC[C@H](O)CC1=CC[C@@H]1[C@@H]2CC[C@]2(C)C(=O)CC[C@@H]12,2.22 µM (active) and 1.09 µM (active),–
C[C@]12CCC(=O)C[C@@H]1CC[C@@H]1[C@@H]2CC[C@]2(C)[C@@H](O)CC[C@@H]12,–,inactive
Clc1ccc(C2(Cn3cncn3)CC(Br)CO2)c(Cl)c1 (stereo unspecified),19.8 µM (active),inactive
CC1(C)CCC(Cc2ccc(Cl)cc2)C1(O)Cn1cncn1 (stereo unspecified),5.11 µM (active),–
CC(C)(C)c1cc(O)ccc1O,15.3 µM (active),–
COP(=O)(OC)O/C(=C\Cl)c1cc(Cl)c(Cl)cc1Cl,3.18 µM (active),–
CC(C)(C)CC(C)(C)c1ccc(O)cc1,5.79 µM (active),–
CC(C)C1CCC(Cc2ccc(Cl)cc2)C1(O)Cn1cncn1 (stereo unspecified),–,inactive
CC(=O)C=C(C)C,–,inactive
